Epigenetic derep: epigenetic control regulation, reporter derepression | murine LDR cells, GFP reporter derepression, 30 h | 280,000 compounds, 0.2% hits | Potency, µM (highest dose often 53.9 µM), for inactives: top-dose GFP activation, hits mostly activators | AID 1865; also: % of control where 0% means no effect; nearly all actives have a fitted effect of over 60% in size
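Readout is the number of GFP-expressing murine LDR cells, counted by cytometry following washing. Cells were treated with compound for 30 h at 37 C; the stably integrated CMV-GFP locus is normally silent.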
Nrf2 ARE act: Nrf2 pathway activation; AREc32 ARE-luciferase reporter (MCF7-derived line), luminescence, 24 h; Potency, µM (series often up to 46.1 µM), inactives show at the highest dose activation, hits mostly activators; 410,000 compounds, 0.31% hits; AID 624171; also: % of control where 0% means no effect; nearly all actives have a fitted effect of over 65% in size
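AREc32_Fluc, 1000 cells/well, OPTI-MEM + 5% FBS, o/n 37 deg C 5% CO2; 23 nL cpd by pin tool, 24 hr; Steady-Glo 30 min RT, luminescence.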
A549 tox-1: counter-screen for Nrf2 inhibitors: cytotoxicity in A549 cells; A549 ARE-Fluc cells, CellTiter-Fluor viability, 18-24 h; Potency, µM (highest dose often 46 µM), without a hit: at the highest dose activity change, negative = cytotoxicity, most hits filed as inhibitors; 390,000 compounds, 0.16% hits; also: % is scaled to controls: 0 for no effect and ±100 for the full control effect
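A549 ARE_Fluc cells in 5% FBS OPTI-MEM were exposed to compounds in concentration-response for 18-24 h at 37 deg C. Viability was read by CellTiter-Fluor fluorescence (Ex 405/Em 525) after 30 min, before the luciferase read.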
PINK1 modulator: PINK1 expression modulation; PINK1 immunofluorescence, high-content cytometry, 24 h; Potency, µM (highest dose often 76.6 µM), inactives show at the top dose activation (PINK1 increase), most hits filed as activators; 410,000 compounds, 0.2% hits; active = well fitted activation curve with a large enough effect; inconclusive = small, poorly fitted or top-dose-only effect; cell line not stated here; also: % of control where 0% means no effect; nearly all actives have a fitted effect of over 65% in size
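Compound titrations (5 concentrations, 24 h) on a stable cell line; DMSO and CCCP controls. Endpoint: fixed-cell PINK1 immunofluorescence with mitochondrial, cell and nuclear markers, scanned by microplate cytometer.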
Nrf2 block: Nrf2 pathway inhibition. Potency, µM (series often up to 46 µM), for the others: at the highest dose activity change, negative = inhibition, hits mostly inhibitors. A549 ARE-Fluc reporter, luciferase luminescence, 18-24 h. 360,000 compounds, 2.1% hits; also: % is scaled to controls: 0 for no effect and ±100 for the full control effect; nearly all actives have a fitted effect of over 60% in size
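Cells were seeded and rested 2 h, then exposed to compounds for 18-24 h. CellTiter-Fluor was read first as a viability measure. BugLite was added 15 min before the final luminescent read of ARE-luciferase activity in A549 cells.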
FLuc counter 3: firefly luciferase inhibition, Nrf2 hit validation; purified firefly luciferase, luminescence inhibition; AID 720522; 1,400 compounds, 4% hits; Potency, µM (titrated, usually from 57.5 µM), for inactives: at the top dose activity change, negative = inhibition, most hits filed as inhibitors; shares compounds with Nrf2 block; also: % is scaled to controls: 0 for no effect and ±100 for the full control effect; nearly all actives have a fitted effect of over 65% in size
Target sequence (P08659 whole entry, looked up): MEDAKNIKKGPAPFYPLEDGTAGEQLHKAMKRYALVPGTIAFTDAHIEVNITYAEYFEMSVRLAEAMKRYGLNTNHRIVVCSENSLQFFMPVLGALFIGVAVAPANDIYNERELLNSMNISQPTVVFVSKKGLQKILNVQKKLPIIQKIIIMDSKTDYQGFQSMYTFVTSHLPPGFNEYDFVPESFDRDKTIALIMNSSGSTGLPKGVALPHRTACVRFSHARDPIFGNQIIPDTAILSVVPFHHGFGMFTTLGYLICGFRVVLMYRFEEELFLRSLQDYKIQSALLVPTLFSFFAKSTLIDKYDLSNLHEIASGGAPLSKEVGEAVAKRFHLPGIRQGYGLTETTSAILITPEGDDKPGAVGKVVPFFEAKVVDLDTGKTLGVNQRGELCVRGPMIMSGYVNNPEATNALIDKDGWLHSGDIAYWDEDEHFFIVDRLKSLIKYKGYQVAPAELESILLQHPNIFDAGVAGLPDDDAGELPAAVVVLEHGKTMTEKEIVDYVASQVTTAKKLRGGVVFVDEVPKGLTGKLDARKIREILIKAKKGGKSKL
A549 tox-2: toxic to A549 ARE-Fluc cells in Nrf2 counterscreen; AID 720523; 1,400 compounds, 2% hits; A549 ARE-Fluc cells, cytotoxicity counterscreen; shares compounds with Nrf2 block; Potency, µM (series often up to 46.1 µM), for inactives: top-dose activity change, negative = cytotoxicity, usual class: inhibitors;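 also: cells exposed to compounds for 18 to 24 hours; % is scaled to controls: 0 for no effect and ±100 for the full control effect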
ARE-Fluc inh: confirmation of Nrf2 inhibitors in A549 ARE reporter cells; A549 ARE-firefly luciferase reporter, luminescence; shares compounds with Nrf2 block; 1,400 compounds, 74% hits; Potency, µM (series often up to 46.1 µM), for inactives: top-dose activity change, negative = inhibition, usual class: inhibitors; also: % is scaled to controls: 0 for no effect and ±100 for the full control effect; nearly all actives have a fitted effect of over 65% in size
An asterisk follows results filed as active; [ ] = another dose, or the depositor's remark. Hits are enriched below; roughly 2.4% of the tested compounds scored in any of these assays. Unless noted, calls follow the shape of the dose curve; as a rule, active = well fitted curve in the direction sought with a large enough effect; inconclusive = small, poorly fitted or top-dose-only effect, or another doubt; inactive = no such curve, though single readings can be large; an effect the other way counts as inactive or inconclusive. Potency is read from the fitted curve at half-maximal effect.

`COc1cc(C)c(Br)cc1S(=O)(=O)NCc1ccncc1` gave Epigenetic derep -1.2%, Nrf2 ARE act -0.1%, A549 tox-1 -6.4%, PINK1 modulator -0.5%, Nrf2 block 3.26µM*, FLuc counter 3 1.2%, A549 tox-2 5.5% and ARE-Fluc inh -32.4%.
`O=C(N/N=C\c1ccc(Cl)cc1)C1=NOC2COC3(CCN(c4ccc([N+](=O)[O-])cc4)CC3)OCC12` (configuration not stated) gave Epigenetic derep -4.3%, Nrf2 ARE act -0.1%, A549 tox-1 inconclusive, PINK1 modulator 2.5%, Nrf2 block 2.59µM*, FLuc counter 3 -0.9% and A549 tox-2 -12.4%.
FC(F)(F)c1cnc(NNC(=S)Nc2ccccc2Cl)c(Cl)c1 was read as Epigenetic derep 1.8%, Nrf2 ARE act 4.9%, A549 tox-1 inconclusive, PINK1 modulator inconclusive and Nrf2 block inconclusive.
For Cc1ccc(S(=O)(=O)CC2CSc3nc4ccccc4n32)cc1 (configuration not stated) the results were Epigenetic derep 0.6%, Nrf2 ARE act -0.6%, A549 tox-1 0.4%, PINK1 modulator -2.6%, Nrf2 block 0.731µM*, FLuc counter 3 -0.4%, A549 tox-2 -1.1% and ARE-Fluc inh 1.3µM*.
Screening O=C(COc1ccc([N+](=O)[O-])cc1)Nc1cccnc1 returned Epigenetic derep 2.1%, Nrf2 ARE act -0.8%, A549 tox-1 0.1%, PINK1 modulator 0.7% and Nrf2 block inconclusive.
For Cc1cccc(C(=O)N2CCOc3ccc(CN(C)Cc4cc(C5CC5)n[nH]4)cc3C2)n1 the results were PINK1 modulator -0.7%.
C[n+]1ccc(/C=C/c2ccccc2O)c2ccccc21 was read as Epigenetic derep 2.2%, Nrf2 ARE act 3.0%, A549 tox-1 -17.4%, PINK1 modulator -1.4% and Nrf2 block -27.5%.
`Cc1onc(-c2c(F)cccc2Cl)c1C(=O)Nc1ccc(S(=O)(=O)N2CCOCC2)cc1` gave Nrf2 ARE act -0.6%, A549 tox-1 -2.2%, PINK1 modulator 0.3% and Nrf2 block 2.1%.
For CCOc1ccc(S(N)(=O)=O)cc1-c1nc2c(C(C)(C)C)nn(C)c2c(=O)[nH]1 the results were Epigenetic derep 9.0%, Nrf2 ARE act 0.3%, A549 tox-1 0.1%, PINK1 modulator -0.2% and Nrf2 block inconclusive.
Screening COC(=O)c1cc(CNC(=O)c2cccc(C)c2)cc(NC(=O)c2ccncc2)c1 returned PINK1 modulator 0.4%.
Screening Cc1ccc(-c2nc(-c3cc4cc(Cl)ccc4oc3=O)sc2C)cc1 returned A549 tox-1 -1.0%, PINK1 modulator 0.1% and Nrf2 block 9.9%.
Screening CCc1c(C)nc2nncn2c1NCc1ccc(OC)cc1 returned Epigenetic derep -0.4%, Nrf2 ARE act 0.6%, A549 tox-1 -3.5%, PINK1 modulator 0.5% and Nrf2 block inconclusive.
CCN1/C(=C/c2cccc[n+]2C)Sc2ccc(OC)cc21 was read as Nrf2 ARE act -1.8%, A549 tox-1 -2.5%, PINK1 modulator 25.1µM*, Nrf2 block 5.8µM*, FLuc counter 3 -0.8%, A549 tox-2 -28.5% and ARE-Fluc inh 6.51µM*.
`COC(=O)c1c(C)oc2ccc(N(C(=O)Oc3ccccc3)S(=O)(=O)c3ccc(Cl)c([N+](=O)[O-])c3)cc12` gave Epigenetic derep -3.0%, Nrf2 ARE act 0.3%, A549 tox-1 -16.5%, PINK1 modulator -2.2% and Nrf2 block -12.3%.
`COc1ccc2c(c1)N(C)/C(=C/c1cccc[n+]1C)S2` gave Nrf2 ARE act 3.1%, A549 tox-1 16.4µM*, PINK1 modulator 5.01µM*, Nrf2 block 3.26µM*, FLuc counter 3 -1.1%, A549 tox-2 inconclusive and ARE-Fluc inh 4.11µM*.
Screening CCC(CC)C(=O)Nc1ccc(Sc2ccc([N+](=O)[O-])cc2)cc1 returned Epigenetic derep 4.1%, Nrf2 ARE act 4.5%, A549 tox-1 inconclusive, PINK1 modulator 2.7%[38.3 µM], Nrf2 block 3.66µM*, FLuc counter 3 0.6%, A549 tox-2 -10.4% and ARE-Fluc inh 18.4µM*.
Screening CN(C)S(=O)(=O)c1cccc(NC(=O)c2cccc(S(=O)(=O)N3CCc4ccccc43)c2)c1 returned Nrf2 ARE act 3.3%, A549 tox-1 -11.7%, PINK1 modulator 4.0%, Nrf2 block 4.61µM*, FLuc counter 3 0.3%, A549 tox-2 -10.2% and ARE-Fluc inh 16.4µM*.
Screening CC1CCc2c(sc(NC(=O)/C=C/c3cccs3)c2C(=O)O)C1 (configuration not stated) returned Nrf2 ARE act 15.2%, A549 tox-1 -23.8%, PINK1 modulator -0.3%, Nrf2 block 6.51µM*, FLuc counter 3 inconclusive, A549 tox-2 inconclusive and ARE-Fluc inh 7.31µM*.
Screening Cc1cc(C)c(S(=O)(=O)Nc2cccc3cccnc23)c(C)c1 returned A549 tox-1 -16.0%, PINK1 modulator 0.2%, Nrf2 block 2.91µM*, FLuc counter 3 -0.1%, A549 tox-2 -22.8% and ARE-Fluc inh 16.4µM*.
`Cc1ccc2nc(C(F)(F)F)c(C#N)c(N)c2c1` gave Epigenetic derep -1.2%, Nrf2 ARE act -1.9%, A549 tox-1 inconclusive, PINK1 modulator -2.2%[38.3 µM], Nrf2 block 3.66µM*, FLuc counter 3 -12.1%, A549 tox-2 -26.0% and ARE-Fluc inh 7.31µM*.
Screening C(=C\c1ccccn1)/c1ccccc1 returned FLuc counter 3 0.2%, A549 tox-2 -33.3% and ARE-Fluc inh 10.3µM*.
`CC(C)COc1ccc(CC(=O)NO)cc1` gave PINK1 modulator -0.1%.
`CC(=O)c1cccc(Nc2c3c(nc4ccccc24)CCC3)c1` gave Nrf2 ARE act -0.1%, A549 tox-1 1.4%, PINK1 modulator 6.2% and Nrf2 block -13.9%.
Screening Cn1cc(C(=O)Nc2ccc(Cl)cc2)c(C(F)(F)F)n1 returned Epigenetic derep -1.3%, Nrf2 ARE act 2.8%, A549 tox-1 -3.0%, PINK1 modulator 2.6% and Nrf2 block -18.3%.
CN(C)S(=O)(=O)c1ccc(N2CCN(S(=O)(=O)c3ccc(F)cc3)CC2)c(Cl)c1 was read as Epigenetic derep 0.0%, Nrf2 ARE act 2.4%, A549 tox-1 -17.1%, PINK1 modulator -1.6%[38.3 µM], Nrf2 block 5.8µM*, FLuc counter 3 -1.0%, A549 tox-2 -17.7% and ARE-Fluc inh inconclusive.
Cc1ccc(S(=O)(=O)NCc2ccncc2)c(C)c1C was read as Epigenetic derep 0.0%, Nrf2 ARE act 0.5%[9.22 µM], A549 tox-1 -6.4%, PINK1 modulator 1.7%, Nrf2 block 1.46µM*, FLuc counter 3 -0.1%, A549 tox-2 -7.1% and ARE-Fluc inh 6.51µM*.

High-throughput results as filed in PubChem BioAssay.
